PubChem BioAssay (EPA / NIEHS)
Active and inactive are the calls of the source. The calls were made as follows: active = hit-call score of the fitted dose curve at least 0.9, where 1 is the maximum; inactive = score below 0.9.

Legend:
Settings in all cases: mRNA level, 48 h; actives raise or lower the signal
[1] = read-out: Interleukin 6 Receptor (IL6R), IL6R (gene 3570); assay: LTEA_HepaRG_IL6R: Life Technologies and Expression Analysis (LTEA) Assay for Interleukin 6 Receptor (IL6R) using HepaRG (AID 2283510)
Summary of the method: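 HepaRG, 48 h exposure, 8-pt half-log series, top 100 uM, 0.5% DMSO vehicle, duplicates. Read-out: TaqMan qRT-PCR of IL6R transcript, housekeeping-gene normalized. Gain or loss fitted relative to DMSO baseline.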

[2] = read-out: Potassium channel subfamily K member 1 (KCNK1), KCNK1 (gene 3775); assay: LTEA_HepaRG_KCNK1: Life Technologies and Expression Analysis (LTEA) Assay for Potassium channel subfamily K member 1 (KCNK1) using HepaRG (AID 2283511)
Summary of the method: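 HepaRG, 48 h exposure, 8-pt half-log series top 100 uM, 0.5% DMSO vehicle, duplicates. Readout: KCNK1 transcript by qRT-PCR (Fluidigm array), housekeeping-normalized; bidirectional curve fit relative to DMSO baseline.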

[3] = read-out: Keratin 19 (KRT19), KRT19 (gene 3880); assay: LTEA_HepaRG_KRT19: Life Technologies and Expression Analysis (LTEA) Assay for Keratin 19 (KRT19) using HepaRG (AID 2283512)
Summary of the method: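 Differentiated human HepaRG cells, plated 48 h, were exposed in duplicate for 48 h in serum-free induction medium to eight half-log concentrations up to 100 uM in 0.5% DMSO. KRT19 mRNA was quantified by qRT-PCR, normalized to ACTB, GAPDH and POLR2A, and fitted bidirectionally versus DMSO.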

[4] = read-out: JUN Transcription Factor, JUN (gene 3725); assay: LTEA_HepaRG_JUN: Life Technologies and Expression Analysis (LTEA) Assay for JUN Transcription Factor using HepaRG (AID 2283513)
Summary of the method: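 HepaRG, 48 h exposure, 8-pt half-log series top 100 uM, 0.5% DMSO, duplicate. JUN mRNA by qRT-PCR (Fluidigm), housekeeping-normalized (ACTB/GAPDH/POLR2A); bidirectional curve fit vs DMSO baseline.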

[5] = read-out: Lipase C (LIPC), LIPC (gene 3990); assay: LTEA_HepaRG_LIPC: Life Technologies and Expression Analysis (LTEA) Assay for Lipase C (LIPC) using HepaRG (AID 2283514)
Summary of the method: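 HepaRG, 48 h exposure, 8-pt half-log series from 100 uM in 0.5% DMSO, duplicates. Readout: LIPC mRNA by Fluidigm qRT-PCR, housekeeping-normalized (ACTB/GAPDH/POLR2A). Gain or loss fitted bidirectionally against DMSO baseline.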

[6] = read-out: Lipoprotein lipase (LPL), LPL (gene 4023); assay: LTEA_HepaRG_LPL: Life Technologies and Expression Analysis (LTEA) Assay for Lipoprotein lipase (LPL) using HepaRG (AID 2283515)
Summary of the method: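 HepaRG, 48 h exposure, 8-pt half-log dilutions from 100 uM, 0.5% DMSO vehicle, duplicates; qRT-PCR (Fluidigm array) of LPL mRNA vs housekeeping genes; bidirectional curve fit relative to DMSO baseline.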

[7] = read-out: MicroRNA 122 (MIR122), gene 406906; assay: LTEA_HepaRG_MIR122: Life Technologies and Expression Analysis (LTEA) Assay for MicroRNA 122 (MIR122) using HepaRG (AID 2283516); also: the transcript read is the microRNA miR-122
Summary of the method: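 qRT-PCR read-out (TaqMan, Fluidigm array), normalized to three housekeeping genes; HepaRG cells dosed 48 h at 8 concentrations up to 100 uM in 0.5% DMSO, duplicate; gain or loss fitted against DMSO baseline.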

[8] = read-out: matrix metalloproteinase-10 (MMP10), MMP10 (gene 4319); assay: LTEA_HepaRG_MMP10: Life Technologies and Expression Analysis (LTEA) Assay for matrix metalloproteinase-10 (MMP10) using HepaRG (AID 2283517)
Summary of the method: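 Transcript levels come from Fluidigm qRT-PCR normalized to three housekeeping genes, with curves fitted bidirectionally against 0.5% DMSO. Human HepaRG cells were dosed for 48 hours at concentrations up to 100 uM.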

MYC, MYC (gene 4609) = assay: LTEA_HepaRG_MYC: Life Technologies and Expression Analysis (LTEA) Assay for MYC using HepaRG (AID 2283518)
Summary of the method: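 Differentiated human HepaRG cells, plated 48 h then switched to serum-free induction medium, were exposed in duplicate for 48 h to 8-point half-log series up to 100 uM in 0.5% DMSO. MYC mRNA measured by qRT-PCR, normalized to ACTB/GAPDH/POLR2A.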

[9] = read-out: matrix metalloproteinase-3 (MMP3), MMP3 (gene 4314); assay: LTEA_HepaRG_MMP3: Life Technologies and Expression Analysis (LTEA) Assay for matrix metalloproteinase-3 (MMP3) using HepaRG (AID 2283519)
Summary of the method: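 qRT-PCR read-out of MMP3 mRNA (normalised to three housekeeping genes) in HepaRG liver cells after 48 h chemical exposure; 8-point half-log series, top 100 uM, 0.5% DMSO vehicle. Bidirectional curve fitting against DMSO baseline.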

[10] = read-out: Paternally Expressed 10 (PEG10), PEG10 (gene 23089); assay: LTEA_HepaRG_PEG10: Life Technologies and Expression Analysis (LTEA) Assay for Paternally Expressed 10 (PEG10) using HepaRG (AID 2283520)
Summary of the method: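 qRT-PCR read-out: PEG10 mRNA normalised to three housekeeping genes, fitted bidirectionally against 0.5% DMSO vehicle. HepaRG cells received test chemicals for 48 h in serum-free induction medium, 8 points, top 100 uM, half-log steps.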

[11] = read-out: Protein phosphatase 2A (PPP2R4), PTPA (gene 5524); assay: LTEA_HepaRG_PPP2R4: Life Technologies and Expression Analysis (LTEA) Assay for Protein phosphatase 2A (PPP2R4) using HepaRG (AID 2283522)
Summary of the method: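 HepaRG, 48 h exposure, 8-pt half-log series from 100 uM, 0.5% DMSO vehicle, duplicates. Readout: PPP2R4 mRNA, Fluidigm qRT-PCR, housekeeping-normalized. Bidirectional curve fit vs DMSO baseline.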

[12] = read-out: Phosphatase and tensin (PTEN), PTEN (gene 5728); assay: LTEA_HepaRG_PTEN: Life Technologies and Expression Analysis (LTEA) Assay for Phosphatase and tensin (PTEN) using HepaRG (AID 2283523)
Summary of the method: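 HepaRG, 48 h exposure, 8-pt half-log series from 100 uM top, 0.5% DMSO vehicle, duplicates. Readout: Fluidigm qRT-PCR of PTEN transcript; housekeeping normalization (ACTB, GAPDH, POLR2A). Gain or loss fitted relative to DMSO baseline.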

[13] = read-out: solute carrier (SLC22A1), SLC22A1 (gene 6580); assay: LTEA_HepaRG_SLC22A1: Life Technologies and Expression Analysis (LTEA) Assay for solute carrier (SLC22A1) using HepaRG (AID 2283524)
Summary of the method: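 qRT-PCR readout (TaqMan, Fluidigm arrays) of SLC22A1 transcript, normalized to three housekeeping genes; bidirectional curve fit relative to 0.5% DMSO vehicle. Differentiated human HepaRG cells, 48 h chemical exposure, top concentration 100 uM, half-log steps, eight points.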

[14] = read-out: Pyruvate Dehydrogenase Kinase 4 (PDK4), PDK4 (gene 5166); assay: LTEA_HepaRG_PDK4: Life Technologies and Expression Analysis (LTEA) Assay for Pyruvate Dehydrogenase Kinase 4 (PDK4) using HepaRG (AID 2283525)
Summary of the method: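 HepaRG (human liver line), 48 h chemical exposure, 8-pt half-log CRC top 100 uM, 0.5% DMSO vehicle, duplicates. Readout: TaqMan qRT-PCR of PDK4 mRNA, housekeeping-normalized; gain/loss fit relative to DMSO baseline.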

[15] = read-out: NAD(P)H dehydrogenase [quinone] 1 (NQO1), NQO1 (gene 1728); assay: LTEA_HepaRG_NQO1: Life Technologies and Expression Analysis (LTEA) Assay for NAD(P)H dehydrogenase [quinone] 1 (NQO1) using HepaRG (AID 2283526)
Summary of the method: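 qRT-PCR read-out (Fluidigm TaqMan), normalized to three housekeeping genes, after 48 h chemical exposure of HepaRG cells. Concentrations: eight points, top 100 uM, half-log steps, 0.5% DMSO vehicle. Gain or loss of signal fitted relative to DMSO.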

[16] = read-out: Nuclear factor erythroid 2-related factor 2 (Homo sapiens) (UniProt Q16236); assay: LTEA_HepaRG_NFE2L2: Life Technologies and Expression Analysis (LTEA) Assay for Nuclear factor erythroid 2-related factor 2 (NFE2L2) Transcription Factor using HepaRG (AID 2283527)
Summary of the method: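 HepaRG, 48 h dosing, 8-pt half-log series from 100 uM in 0.5% DMSO, duplicates. Read-out: NFE2L2 mRNA by qRT-PCR (ACTB/GAPDH/POLR2A normalization). Bidirectional curve fit vs DMSO baseline.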

[17] = read-out: succinate dehydrogenase complex iron sulfur subunit B (SDHB), SDHB (gene 6390); assay: LTEA_HepaRG_SDHB: Life Technologies and Expression Analysis (LTEA) Assay for succinate dehydrogenase complex iron sulfur subunit B (SDHB) using HepaRG (AID 2283528)
Summary of the method: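 SDHB transcript level read by TaqMan qRT-PCR, housekeeping-normalised (ACTB, GAPDH, POLR2A), after 48 h chemical treatment of plated HepaRG cells; eight concentrations top 100 uM, half-log steps, 0.5% DMSO, duplicates; fitted both directions against DMSO.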

[18] = read-out: Signal transducer and activator of transcription 3 (Homo sapiens) (UniProt P40763); assay: LTEA_HepaRG_STAT3: Life Technologies and Expression Analysis (LTEA) Assay for Signal transducer and activator of transcription (STAT3) using HepaRG (AID 2283529)
Summary of the method: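 HepaRG, 48 h exposure, 8-pt half-log series (top 100 uM), 0.5% DMSO vehicle, duplicates. Readout: STAT3 transcript by Fluidigm qRT-PCR, housekeeping-normalized; bidirectional fit vs DMSO baseline.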

[19] = read-out: solute carrier (SLCO1B1), SLCO1B1 (gene 10599); assay: LTEA_HepaRG_SLCO1B1: Life Technologies and Expression Analysis (LTEA) Assay for solute carrier (SLCO1B1) using HepaRG (AID 2283530)
Summary of the method: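 Differentiated human HepaRG cells, plated 48 h, switched to serum-free induction medium and exposed in duplicate for 48 h to 8 half-log concentrations (top 100 uM) in 0.5% DMSO. SLCO1B1 mRNA by TaqMan qRT-PCR, normalized to ACTB/GAPDH/POLR2A.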

Measured: outcome

Nuclear factor erythroid 2-related factor 2 (Homo sapiens), sequence (Q16236 whole entry, looked up): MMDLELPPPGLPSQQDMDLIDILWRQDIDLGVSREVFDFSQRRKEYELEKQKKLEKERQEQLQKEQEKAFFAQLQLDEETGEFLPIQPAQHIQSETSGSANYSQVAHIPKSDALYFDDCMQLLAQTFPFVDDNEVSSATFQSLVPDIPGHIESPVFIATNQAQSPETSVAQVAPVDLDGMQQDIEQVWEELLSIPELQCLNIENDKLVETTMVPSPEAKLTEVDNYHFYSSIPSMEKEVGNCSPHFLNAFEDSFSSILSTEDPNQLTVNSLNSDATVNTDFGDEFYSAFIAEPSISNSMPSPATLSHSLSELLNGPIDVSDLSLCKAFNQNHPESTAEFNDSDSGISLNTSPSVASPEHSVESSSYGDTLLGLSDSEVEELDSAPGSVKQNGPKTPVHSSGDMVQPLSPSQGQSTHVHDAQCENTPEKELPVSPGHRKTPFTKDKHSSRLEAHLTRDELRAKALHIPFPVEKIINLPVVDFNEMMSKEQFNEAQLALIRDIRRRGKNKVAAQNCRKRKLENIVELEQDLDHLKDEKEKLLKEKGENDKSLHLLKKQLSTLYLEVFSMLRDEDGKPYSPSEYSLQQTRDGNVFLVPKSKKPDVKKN
Signal transducer and activator of transcription 3 (Homo sapiens), sequence (P40763 whole entry, looked up): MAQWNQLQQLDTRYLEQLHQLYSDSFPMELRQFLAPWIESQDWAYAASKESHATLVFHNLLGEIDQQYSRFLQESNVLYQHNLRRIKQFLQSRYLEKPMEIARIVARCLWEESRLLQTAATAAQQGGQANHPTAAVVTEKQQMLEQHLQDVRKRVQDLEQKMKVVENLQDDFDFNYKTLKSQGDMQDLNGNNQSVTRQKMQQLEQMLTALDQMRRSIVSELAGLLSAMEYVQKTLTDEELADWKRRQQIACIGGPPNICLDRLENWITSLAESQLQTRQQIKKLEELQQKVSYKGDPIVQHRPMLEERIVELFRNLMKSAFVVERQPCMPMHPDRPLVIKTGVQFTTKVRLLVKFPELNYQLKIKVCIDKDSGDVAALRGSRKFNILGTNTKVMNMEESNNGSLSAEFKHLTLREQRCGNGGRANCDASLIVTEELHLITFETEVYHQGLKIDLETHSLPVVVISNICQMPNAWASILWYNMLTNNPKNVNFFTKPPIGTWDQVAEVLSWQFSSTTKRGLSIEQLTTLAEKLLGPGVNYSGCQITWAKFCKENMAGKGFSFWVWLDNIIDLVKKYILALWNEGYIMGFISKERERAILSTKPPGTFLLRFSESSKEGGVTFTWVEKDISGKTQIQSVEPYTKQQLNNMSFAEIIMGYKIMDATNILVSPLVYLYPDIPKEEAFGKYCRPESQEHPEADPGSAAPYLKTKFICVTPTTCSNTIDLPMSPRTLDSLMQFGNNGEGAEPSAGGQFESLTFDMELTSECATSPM

CCC(C)=NO
inactive: all assays above
